For 40 compounds, growth inhibition results are on record in PubChem BioAssay (NCI).

Structures are written as SMILES. About 79,000 compounds went through this panel and 15% of them were active in at least one assay; those are over-represented in the sample as a whole. Calls of active or inactive are those of the source. No stated cut-off is given here; in the data, active means growth inhibition above about 70%; inactive means the rest.

The nature of this assay: NCI Yeast Anticancer Drug Screen. Data for the rad50 strain (AID 155).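 Further: 0% = growth of vehicle-only cultures of the same strain.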 Particulars: S. cerevisiae rad50 strain growth inhibition; at 50.0 µM; stronger effect = higher value. The procedure:
Growth inhibition of yeast strains with defined genetic alterations is measured as a screen for potential anti-cancer activity. Selected strains with alterations in DNA damage repair or cell cycle control were exposed to compounds and growth inhibition was measured relative to vehicle treated controls. The strain used in this assay is rad50
In the case of `C=CCOC(=O)/C=C/C`, the growth inhibition was 7% (inactive).

For `Cc1ccc(S(=O)(=O)Nc2ccccc2-c2nc3c(Cl)ccc(Cl)c3c(=O)o2)cc1`, the growth inhibition is 33.6% (inactive).

Take `CCCCCCCNC1=C(O)c2ccccc2C(=O)C1=O`: the growth inhibition is -11.4% (inactive).

On to `O=S1CCS(=O)CCS(=O)CC1` (stereo not given), for which the growth inhibition was -17.1% (inactive).

Consider `CCCCCCCCCCCCCCCC(=O)N=C(C(N)=O)C(N)=O`, for which the growth inhibition was 4.25% (inactive).

In the case of `CC(C)OC/N=C(/N)NC#N`, the growth inhibition is -17.1% (inactive).

`ON1c2ccc3ccccc3c2C=CC1(c1ccccc1)c1ccccc1`: the growth inhibition is -12.7% (inactive).

`COc1ccc2c(c1)N(S(=O)(=O)c1ccc(C)cc1)C[C@@H]1c3cc(O)c(OCc4ccccc4)cc3O[C@H]21`: the growth inhibition is -8.95% (inactive).

Regarding `O=C1CCC(c2nc3ccccc3[nH]2)N1Cc1cccs1` (stereo not given), the growth inhibition was -29.4% (inactive).

Regarding `CC(C)C(O)C[N+](=O)[O-]` (stereo not given), the growth inhibition is 66.3% (inactive).

For `CC1CN(C(C)(C)C)CO1` (stereo not given), the growth inhibition is -0.3% (inactive).

As for `CCCOc1ccc(C(N)=S)c2ccccc12`, the growth inhibition is -0.25% (inactive).

As for `O=C(Nc1cccc(C(F)(F)F)c1)C(=O)C(C(=O)c1ccc(Cl)c(Cl)c1)C1OC(=O)c2ccccc21` (stereo not given), the growth inhibition was 34.9% (inactive).

As for `CCOC(=O)c1c(Br)c2c3ccccc3c3ccccc3n2c1C`, the growth inhibition is 1.7% (inactive).

With `N#Cc1ccc(OC(=O)Nc2ccccc2Cl)cc1`, the growth inhibition is 0.5% (inactive).

Take `CCOC(=N)CC(=O)Nc1ccccc1CC`: the growth inhibition is 17.8% (inactive).

As for `CCOC(=S)SCc1ccc([N+](=O)[O-])cc1`, the growth inhibition is 69.8% (inactive).

Take `CNc1nnnn1C1OC(CO)C(O)C1O` (stereo not given): the growth inhibition was -2.15% (inactive).

`Oc1ccc(Cn2c(-c3ccc(O)cc3)nc3ccccc32)cc1`: the growth inhibition is -6.95% (inactive).

With `CCOC(=O)/C(C#N)=C/C=C1C=CN(C)C=C1`, the growth inhibition is 8.95% (inactive).

For the compound `COC(=O)NCP(=O)(CNC(=O)OC)CNC(=O)OC`, the growth inhibition is 13.8% (inactive).

Turning to `Cc1ccc(Cc2nn(C)c(=O)n2N)cc1`, the growth inhibition is -7.1% (inactive).

Consider `c1cncc(CCc2ccncc2)c1`, for which the growth inhibition was -18.9% (inactive).

Take `CN(C)c1ccc(S(=O)(=O)c2ccc3nc(N)nc(N)c3c2)cc1`: the growth inhibition was 29.2% (inactive).

Turning to `CCOC(=O)/C(O)=C(/C=N\C(=S)Nc1ccccc1Cl)C(=O)OCC`, the growth inhibition is -44% (inactive).

Take `CCC(CO)c1ccccc1` (stereo not given): the growth inhibition is -3.6% (inactive).

Regarding `COc1ccc(C2=NC(C)(C)CO2)cc1C`, the growth inhibition was -23.1% (inactive).

Take `O=C(Nc1ccccc1)c1cc2cc(N=Nc3ccc(Br)cc3)ccc2oc1=O`: the growth inhibition was 4.2% (inactive).

For `CS[C@]12C(=O)C[C@@]3(C)[C@@H](CC[C@]3(O)C(=O)CO)[C@@H]1CCC1=CC(=O)CC[C@@]12C`, the growth inhibition was -2.2% (inactive).

For `CCOc1ccc(CCC(=O)O)cc1`, the growth inhibition is 3.55% (inactive).

Regarding `N#Cc1ccc(OCCCCCOc2ccc(C#N)cc2I)c(I)c1`, the growth inhibition is -4.5% (inactive).

As for `COc1cc(Br)cc(OC)c1Oc1cc(OC)c(OC)c(OC)c1Br`, the growth inhibition was 45.8% (inactive).

Regarding `CCC1OC(=O)C(C)C(OC2CC(C)(O)C(O)C(C)O2)C(C)C(O)C(C)(O)CC(C)C(=O)C(C)C(O)C1C` (stereo not given), the growth inhibition was -14.4% (inactive).

Regarding `O=c1[nH][nH]c(=O)c2[nH]cnc12`, the growth inhibition is -11.9% (inactive).

Take `C/C=C\c1ccc2oc(-c3ccc4c(c3)OCO4)c(C)c2c1`: the growth inhibition was 3.2% (inactive).

On to `COc1ccc(/C=C2\N=C(c3ccccc3)OC2=O)c(Cl)c1OC`, for which the growth inhibition is -9.35% (inactive).

For `CCOC(=O)CCCl`, the growth inhibition is 24% (inactive).

In the case of `CCC1(CCC#N)CCC(N)=CC1=O` (stereo not given), the growth inhibition is 21.9% (inactive).

On to `CCCCC(C)C(=O)CC(SCC)c1ccc(Cl)c(Cl)c1` (stereo not given), for which the growth inhibition was 19.6% (inactive).

As for `COc1ccc(CC(N)C(=O)OCCCl)cc1` (stereo not given), the growth inhibition is 6.65% (inactive).
